Compound activity as filed in PubChem.
mHTT-CaM PPI inh = mutant huntingtin-calmodulin interaction inhibitors – biochemical, AlphaScreen, primary screen; hit rate 3.6% among 190,000; AlphaScreen His-mHTT/GST-CaM binding, luminescence; P42858; inhibition, % at 15 µM;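 also: 0% = both proteins with DMSO and 100% = one protein alone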
Pf apPOL block = Pf-apPOL inhibitors, biochemical, fluorescence | Plasmodium falciparum apicoplast DNA polymerase (apPOL) | Recombinant Pf-apPOL, molecular beacon fluorescence, 1.5 h | inhibition, % at 10 µM | hit rate 0.25% among 210,000 | AID 1794808, 2022
The depositor's hits bear a star. Compounds with a hit are over-represented: about 3.5% of the library has one in this group of screens. Rule as the data show it: active = inhibition above about 50%; inactive = the rest.

What do the screens show for `CC1=NN(c2ccc(C)c(Cl)c2)C(=O)C1`?
mHTT-CaM PPI inh: 91*; Pf apPOL block: -2

Results for COc1ccc(NC(=O)c2cccc(N3CCNC(c4ccccc4)C3)n2)c(OC)c1 (stereo unspecified) ?
mHTT-CaM PPI inh: 70*; Pf apPOL block: -8

How did Cc1ccc(C(=O)N2N=C(c3ccc(Cl)cc3)CC2(O)C(F)(F)F)cc1 (stereo unspecified) do in these assays?
mHTT-CaM PPI inh: 35; Pf apPOL block: -4

Results for Cc1ccccc1-n1nc2c(c1NC(=O)C13CC4CC(CC(C4)C1)C3)CSC2 ?
mHTT-CaM PPI inh: 0; Pf apPOL block: -7

Results for O=C(NCCOc1cccc2cccnc12)c1ccc(Cl)cc1Cl ?
mHTT-CaM PPI inh: 1; Pf apPOL block: -2

What do the screens show for `COc1ccc(C2=NNC(c3ccc(Br)cc3)C2)c(O)c1` (stereo unspecified)?
mHTT-CaM PPI inh: 47; Pf apPOL block: -7

What do the screens show for `Cc1cc(NC(=O)Cc2csc(NC(=O)c3ncccn3)n2)no1`?
mHTT-CaM PPI inh: 100*; Pf apPOL block: -2

How did COc1cc(C2Nc3c(C)cccc3C3C=CCC32)cc(Br)c1OC (stereo unspecified) do in these assays?
mHTT-CaM PPI inh: 0; Pf apPOL block: -2

Results for O=C(Nc1nnc(COc2ccccc2)o1)c1ccccn1 ?
mHTT-CaM PPI inh: 0; Pf apPOL block: -9

What do the screens show for `Brc1cccc(CN2CCC(N3CCCCCC3)CC2)c1`?
mHTT-CaM PPI inh: -2; Pf apPOL block: 70*

What do the screens show for `CSc1cccc(NC(=O)N2CCN(C)c3ccccc32)c1`?
mHTT-CaM PPI inh: 80*; Pf apPOL block: -4

How did O=C1CC(c2ccc3c(c2)OCO3)Sc2nc(-c3ccccc3)nn21 (stereo unspecified) do in these assays?
mHTT-CaM PPI inh: 1; Pf apPOL block: -8

What do the screens show for `COc1ccc(-c2cn3c4c(=O)n(C)c(=O)n(C)c4nc3n2-c2ccccc2)cc1`?
mHTT-CaM PPI inh: -2; Pf apPOL block: -2

What do the screens show for `O=C1/C(=C/c2cc(Br)cc([N+](=O)[O-])c2O)Sc2ccccc21`?
mHTT-CaM PPI inh: 45; Pf apPOL block: 20

Results for Cc1nc2c(C(=O)NC3CCCC3)cnn2c(C)c1Cc1ccc(Cl)cc1 ?
mHTT-CaM PPI inh: -6; Pf apPOL block: -9

How did Cc1onc(-c2c(Cl)cccc2Cl)c1C(=O)Nc1nc2ccc([N+](=O)[O-])cc2s1 do in these assays?
mHTT-CaM PPI inh: 85*; Pf apPOL block: -22

What do the screens show for `Cc1ccc(S(=O)(=O)NCCC2CCN(C(=O)c3ccccc3)CC2)c(C)c1`?
mHTT-CaM PPI inh: 53*; Pf apPOL block: -1

Results for CC(=O)c1cccc(Nc2nc(-c3ccccn3)cs2)c1 ?
mHTT-CaM PPI inh: 86*; Pf apPOL block: -11

What do the screens show for `Cc1ccc2c(CN3CCC(C)CC3)cc(=O)oc2c1`?
mHTT-CaM PPI inh: -17; Pf apPOL block: -8

Results for COc1ccc(-c2ccc(CN3C(CC(C)C)C(=O)N(Cc4cn(Cc5ccco5)nn4)CCS3(=O)=O)cc2)cc1OC (stereo unspecified) ?
mHTT-CaM PPI inh: 30; Pf apPOL block: -2

What do the screens show for `COc1ccc(C(CC(=O)N2CCCCC2)c2c(OC)cc(OC)c3ccc(=O)oc23)cc1` (stereo unspecified)?
mHTT-CaM PPI inh: 34; Pf apPOL block: -4

Results for c1ccc(C2=NC(c3ccccc3)(c3ccccc3)c3ccccc3N2)cc1 ?
mHTT-CaM PPI inh: 61*

Results for O=C(Nc1ccc(F)cc1)Nc1nnc(SCc2ccccc2Cl)s1 ?
mHTT-CaM PPI inh: 2; Pf apPOL block: 0

Results for Cc1ccc(-c2csc(Nc3ccccn3)n2)cc1C ?
mHTT-CaM PPI inh: 26; Pf apPOL block: 4

What do the screens show for `O=C(CN1CCC2(CC1)N=C(c1ccc(F)cc1)C(=O)N2)Nc1ccccc1`?
mHTT-CaM PPI inh: -5; Pf apPOL block: -5

Results for O=C(Nc1nnc(C2CC(=O)N(c3ccccc3)C2)o1)c1ccccn1 (stereo unspecified) ?
mHTT-CaM PPI inh: 100*; Pf apPOL block: -213

How did Cc1ncc2c(n1)CCN(C(=O)Cc1ccc(Cl)cc1)C2 do in these assays?
mHTT-CaM PPI inh: 6; Pf apPOL block: -5

Results for Cc1nc(C)c(-c2csc(Nc3cccc(C(=O)O)c3)n2)s1 ?
mHTT-CaM PPI inh: 19; Pf apPOL block: 5

Results for COCCn1cc2c3c(cccc31)CN(C(=O)c1cccc(C(F)(F)F)c1)CC2 ?
mHTT-CaM PPI inh: 70*; Pf apPOL block: -5

What do the screens show for `COc1ccc(CN2CCc3nc(N4CCC(C)CC4)ncc3C2)c(OC)c1`?
mHTT-CaM PPI inh: 74*; Pf apPOL block: 3

How did COc1cc(CN2CCCCCC2)cc([N+](=O)[O-])c1O do in these assays?
mHTT-CaM PPI inh: 0; Pf apPOL block: -5

How did COc1cccc(CNC(=O)c2cc3ccncc3n2C)c1 do in these assays?
mHTT-CaM PPI inh: -3; Pf apPOL block: -5

How did N#CN=C1CCCN1Cc1ncnn1-c1ccccc1 do in these assays?
mHTT-CaM PPI inh: -5; Pf apPOL block: 43

How did CCOc1cccc2nnc(NC(=O)c3ccc(C)cc3)n12 do in these assays?
mHTT-CaM PPI inh: 51*; Pf apPOL block: 31

Results for COc1ccccc1NC(=O)CN1CCC2(CC1)N=C(c1cccc(C)c1)C(=O)N2 ?
mHTT-CaM PPI inh: 50*; Pf apPOL block: 4

What do the screens show for `CC1C(=O)N2CCCc3cc(NC(=O)C(=O)NCc4ccc5c(c4)OCO5)cc1c32` (stereo unspecified)?
mHTT-CaM PPI inh: 25; Pf apPOL block: 4

Results for Cc1ccc(S(=O)(=O)N2CCC(n3cnc4ccccc4c3=O)CC2)c(C)c1 ?
mHTT-CaM PPI inh: -8; Pf apPOL block: -1

What do the screens show for `Cc1ccc(C2=N/C(=C\c3cccc(Br)c3)C(=O)O2)cc1[N+](=O)[O-]`?
mHTT-CaM PPI inh: 51*; Pf apPOL block: 6

How did Cc1nc(C2CCN(Cc3cccs3)CC2)n[nH]1 do in these assays?
mHTT-CaM PPI inh: -10; Pf apPOL block: -4

What do the screens show for `Cc1cc(C)c2nc(C)cc(Nc3ccc(OCc4ccccc4)cc3)c2c1`?
mHTT-CaM PPI inh: 90*; Pf apPOL block: 0

What do the screens show for `O=C1OC(c2cccc([N+](=O)[O-])c2)=N/C1=C\c1ccccc1Cl`?
mHTT-CaM PPI inh: 2; Pf apPOL block: 13

How did CCNC(=O)N1CCC(Nc2cccnc2)C1 (stereo unspecified) do in these assays?
mHTT-CaM PPI inh: -4; Pf apPOL block: -4

Results for CC1C(=O)N(Cc2cn(Cc3ccco3)nn2)CCS(=O)(=O)N1Cc1ccc(-c2ccccc2)cc1 (stereo unspecified) ?
mHTT-CaM PPI inh: 63*; Pf apPOL block: -1

Results for COc1ccc(/C=C2\SC(=N)N(c3ccc4c(c3)OCO4)C2=O)cc1 ?
mHTT-CaM PPI inh: 6; Pf apPOL block: -2

How did N#CC=Cc1ccc(C(F)(F)F)cc1[N+](=O)[O-] do in these assays?
Pf apPOL block: -5

Results for CCCCCc1ccc2c(c1)Cc1cc(C#N)ccc1-2 ?
Pf apPOL block: -7

What do the screens show for `O=C(NC1CCCCC1)N1CCn2cccc2C1Cc1ccccc1` (stereo unspecified)?
mHTT-CaM PPI inh: 11; Pf apPOL block: -8

Results for O=[N+]([O-])c1ccc2nc(SCc3ccccc3F)sc2c1 ?
mHTT-CaM PPI inh: 12; Pf apPOL block: -2
